# Vaccinia Venus = qHTS for Stage-Specific Inhibitors of Vaccinia Orthopoxvirus: Venus Reporter Primary qHTS. Vaccinia virus Venus reporter expression, fluorescence. Potency, µM (highest dose often 36.5 µM), without a hit: top-dose activity change, negative = inhibition, hits mostly inhibitors. actives 0.46% (n = 330,000); calls by dose curve; tested in A549 cells; further: potency means the concentration at half of the fitted maximal effect; nearly all actives have a fitted effect of over 30% in size
# FMDV antiviral = High Throughput Screening for Foot and Mouth Disease Virus Antivirals; FMDV antiviral cell-based qHTS; Potency, µM (series often up to 57.9 µM), inactives show at the highest dose activity change, negative = inhibition, usual class: inhibitors; actives 1.2% (n = 410,000); AID 1159524, 2015; calls by dose curve; tested in HEK293T cells; further: read-out not given here; potency means the concentration at half of the fitted maximal effect; nearly all actives have a fitted effect of over 45% in size
# HCMV inh = qHTS Assay for inhibitors of the human cytomegalovirus (HCMV); HFF cells, HCMV-luciferase reporter, 72 h; active compounds read low; activity change, negative = inhibition, % at 57.5 µM; actives 4.5% (n = 410,000); AID 1259415, 2018; in the data active means activity change below about -60%; inconclusive means no clear call, values can overlap the other calls; inactive means above about -39%
#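 HFF cells seeded 16 h at 37C, treated with compounds, infected with luciferase-reporter HCMV at MOI 1 PFU/cell; luciferase read at 72 h post infection, normalized to buffer-only and Salinomycin controls.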
# VACV mCherry inh = qHTS for Stage-Specific Inhibitors of Vaccinia Orthopoxvirus: mCherry Reporter Primary qHTS. actives 0.63% (n = 310,000). Potency, µM (titrated, usually from 36.5 µM), without a hit: at the highest dose activity change, negative = inhibition, most hits filed as inhibitors. AID 720579, 2013. Vaccinia virus mCherry reporter infection, fluorescence; calls by dose curve; tested in A549 cells; further: potency means the concentration at half of the fitted maximal effect; nearly all actives have a fitted effect of over 35% in size
# HCV inhibitor = qHTS Assay for Inhibitors of Hepatitis C Virus (HCV). Huh7.5.1 HCVcc-Cre infection, luciferase reporter, 44 h. Potency, µM (highest dose often 41.8 µM), for inactives: top-dose activity change, negative = inhibition, usual class: inhibitors. actives 3.4% (n = 340,000); further: potency means the concentration at half of the fitted maximal effect
#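 Compounds are dispensed onto cells plated 4 h earlier at 1,000 per well, with HCVcc-Cre virus (about 0.5 moi) added next. Following 44 h of culture, luminescent signal is measured for 15 sec after 15 min with substrate at room temperature.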
# Sm TGR inh = qHTS Assay for the Inhibitors of Schistosoma Mansoni Peroxiredoxins | actives 3% (n = 360,000) | purified TGR, DTNB reduction, TNB absorbance 405 nm | Potency, µM (highest dose often 114 µM), for inactives: at the highest dose activity change, negative = inhibition, most hits filed as inhibitors | Schistosoma mansoni thioredoxin glutathione reductase (TGR), Q962Y6 | AID 485364, 2010; further: potency means the concentration at half of the fitted maximal effect; nearly all actives have a fitted effect of over 60% in size
#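 Kinetic colorimetric format: TGR-catalysed, NADPH-driven DTNB reduction monitored via TNB absorbance. Enzyme dispensed at 20 nM; compound exposure 15 min at room temperature before reaction start.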
# * marks the source's active call; other numbers are inactive results; i = inactive; ? = inconclusive; · = no result shown; + = active, no number; [ ] = another dose, or the depositor's remark. This is a sample that favours compounds with a hit; in the whole collection about 9.3% have one here. Unless noted, the call rests on the fitted dose curve; in most records, active means well fitted curve in the direction sought with a large enough effect; inconclusive means small, poorly fitted or top-dose-only effect, or another doubt; inactive means no such curve, though single readings can be large; an effect the other way counts as inactive or inconclusive. On the % scale 0 is the no-effect control and ±100 the full control effect.
SMILES,Vaccinia Venus,FMDV antiviral,HCMV inh,VACV mCherry inh,HCV inhibitor,Sm TGR inh
CCCCn1c(SCC(=O)NCc2ccco2)nc2ccc(N3CCOCC3)cc2c1=O,·,1%,?,·,?,28µM*
O=C(CCCN1C(=O)/C(=C/c2ccccc2Cl)SC1=S)NNC(=O)c1ccc(Cl)cc1,-14%,7.9µM*,-75*,-7%,-12%,0%
C[C@H](CO)N1C[C@H](C)[C@@H](CN(C)C(=O)Nc2ccccc2)Oc2cc(Br)ccc2S1(=O)=O,-12%,-7%,20,i,·,·
O=C(Nc1ccccc1)Nc1ccc(S(=O)(=O)N2CCCCC2)cc1,?,44%,-14,-18%,-5%,0%
Cc1cc(C)c(-c2n[nH]c3c2C(c2ccccc2F)N(Cc2ccco2)C3=O)c(O)c1 (stereo not given),-10%[7.34 µM],-8%,-73*,-13%[7.34 µM],·,-3%
COc1ccc(NC(=O)CSC2=Nc3ccccc3C3=NC(CCC(=O)NC4CCCCC4)C(=O)N23)cc1 (stereo not given),-9%,0%,3,-15%,·,5%
CS(=O)(=O)NC1c2cccc3cccc(c23)C1Sc1nncn1/N=C/c1ccco1 (stereo not given),-15%,-16%,52,i,-18%,50µM*
Cc1ccc(C(=O)NC(=C(Cl)Cl)S(=O)(=O)c2ccc(C)cc2)cc1,?,18µM*,-60*,?,-18%,18µM*
COc1ccc(Oc2nnc(-c3ccccc3)cc2C#N)cc1,-25%,?,10,i,-9%,0%
O=C(Nc1ccccc1SC(=O)c1ccccc1)c1ccccc1,-11%,65%,-4,-6%,·,·
Cc1ccsc1C1C(C#N)=C(N)Oc2n[nH]c(C)c21 (stereo not given),-12%,32µM*,-11,-1%,16%,2%
Cc1ccc(N=C2N=C(N)c3ccccc32)cc1C,·,-6%,-63*,·,?,·
NC(=O)CC(NC(=O)Cc1cccc2ccccc12)c1ccc(NC2CC3CCC2C3)c([N+](=O)[O-])c1 (stereo not given),-26%,-8%,-7,?,11µM*,-18%
O=C(O)/C=C\C(=O)NCc1ccccc1,·,-2%,29,·,4%,-17%
CC1(C)Oc2ccc3ccc(=O)oc3c2/C(=C/NC2CCCCC2)C1=O,-21%,0%,?,?,10µM*,2%
Cc1csc(NC(=O)/C=C/c2ccc3c(c2)OCO3)n1,-26%,-51%,9,-13%,?,3%
COc1ccc(C2=NN(CN3C(=O)C(=O)c4ccccc43)C(c3ccc(C)cc3)C2)cc1 (stereo not given),·,27%,-25,·,-23%,-7%
Cc1cc(=O)c(C(=O)O)c(C)n1-c1ccccc1,-10%,0%,-62*,-7%,-16%,·
CCCCCCCCCCCCCCCCCCNc1ccn(C2OC(COP(=O)(O)OCC3OC(n4cc(F)c(=O)[nH]c4=O)CC3O)C(O)C2O)c(=O)n1 (stereo not given),?,-5%,-88*,0.32µM*,?,·
O=c1ccccn1Cc1c(Cl)cccc1Cl,-6%,14%,-7,-1%,·,2%
CC(=O)Oc1c(-c2ccccc2)oc2c(CC=C(C)C)c3c(c(OC(C)=O)c2c1=O)C=CC(C)(C)O3,16%,-6%,·,-2%,·,·
Cc1ccccc1C(O)c1ccncc1 (stereo not given),·,-9%,-13,·,1%,-7%
CN(C)C(=O)CSc1n[nH]c(=O)[nH]c1=O,·,-16%,?,·,13%,8%
CC(C)(C)C(=O)N1CCN(c2ccc(NC(=O)c3ccc([N+](=O)[O-])o3)cc2)CC1,?,-8%,-99*,11µM*,?,-26%
Cc1cc(Nc2cccc(Cl)c2)nc(NCc2ccccc2)n1,·,?,-77*,·,?,5%
SMILES,Vaccinia Venus,FMDV antiviral,HCMV inh,VACV mCherry inh,HCV inhibitor,Sm TGR inh
CCOc1ccccc1/C=N/OCC(=O)NCc1ccc(F)cc1,-3%,-19%,-23,-13%,4µM*,-1%
Cn1c(=O)c2ccccc2n2c(CCC(=O)N3CCN(c4cccc(Cl)c4)CC3)nnc12,-1%,-10%,-22,-10%,·,8%
Nc1c(-c2ccc(Cl)cc2)cnn1-c1cccc(C(F)(F)F)c1,-17%,7%,1,·,-18%,13%
COc1ccc2nc3cc(Cl)ccc3c(Nc3cc(C(C)C)c(O)cc3C)c2c1,?,?,?,?,11µM*,-11%
NC(=NCCc1c[nH]c2ccccc12)NS(=O)(=O)c1ccc2ccccc2c1,?,0%,-24,i,?,0%
Cc1cc(NC(=O)Cc2ccsc2)ccc1Br,·,0%,-31,·,?,-33%
CC(=O)Nc1ccc(C(=O)NNC(=O)c2cccs2)cc1,-7%,9%,-67*,i,11%,-21%
O=C(CN1CCc2ccccc2C1)Nc1cc(S(=O)(=O)N2CCOCC2)ccc1N1CCOCC1,-20%,-11%,-9,-16%,-3%,-11%
COc1cc2oc(-c3ccc(O)cc3)cc(=O)c2c(OC)c1O,?,19%,28,?,-16%,4%
Cc1cccc(N2C(=O)C(CC(=O)Nc3ccccc3)N(C3CCCCC3)C2=O)c1 (stereo not given),5%,-23%,17,3%,·,4%
Clc1ccsc1-c1csc(-c2cccnc2)n1,?,-9%,177,·,14µM*,-4%
NC(=O)Cc1nc(-c2ccc(F)cc2)cs1,·,3%,0,·,13%,5%
Cc1cccc(C(C#N)c2ccc(Cl)nn2)c1 (stereo not given),2%,36%,-32,-41%,-1%,-3%
O=C(CSc1nc2c([nH]c3ccccc32)c(=O)n1-c1ccccc1)N1CCOCC1,-2%,-5%,23,-2%,?,-8%
O=C(Cn1ncn2cccc2c1=O)N1CCCCC1,-12%,-11%,-18,·,17%,12%
OC(c1ccc(F)cc1)(C1CCCCC1)C(CN1CCOCC1)c1ccccc1 (stereo not given),·,-26%,?,·,?,89µM*
Cc1cc(C(F)(F)F)c(C#N)c(SCC(=O)Nc2nc3ccccc3s2)n1,22%,?,-60*,-7%,?,-3%
Cn1c(=O)c(=O)n(C)c2cc(N3CCCCC3)c(NS(=O)(=O)c3ccc([N+](=O)[O-])cc3)cc21,-15%[7.34 µM],5%,+,-19%[7.34 µM],2%,?
COc1ccc(Cc2nnc(Nc3ccccc3OC)[nH]c2=O)cc1,-16%,2%,-24,i,2.8µM*,10%
COc1ccc2sc(N(CCCN(C)C)C(=O)c3ccc(S(=O)(=O)N4CCc5ccccc5C4)cc3)nc2c1,11µM*,25µM*,-98*,?,?,-4%
O=C(CCn1nc(-c2ccc(Cl)cc2)c2ccccc2c1=O)Nc1cccnc1,-18%,-15%,-65*,?,?,-6%

# High-throughput results: PubChem BioAssay, National Center for Advancing Translational Sciences (NCATS)
